Structures are written as SMILES. Where “and” joins values, the source holds several entries; their conditions need not be identical. Equal entries are not always repeated. Results filed as inconclusive are left out. Where a structure was tested more than once in an assay, its records may differ in their call. Calls of active or inactive are those of the source. How the source made its calls: active means hit-call score of the fitted dose curve at least 0.9, where 1 is the maximum; inconclusive means response in the unintended direction; inactive means score below 0.9.

Sequence of human Serotonin, 5-Hydroxytryptamine Receptor 7 (5HT7), HTR7 (gene 3363) (P34969 whole entry, looked up): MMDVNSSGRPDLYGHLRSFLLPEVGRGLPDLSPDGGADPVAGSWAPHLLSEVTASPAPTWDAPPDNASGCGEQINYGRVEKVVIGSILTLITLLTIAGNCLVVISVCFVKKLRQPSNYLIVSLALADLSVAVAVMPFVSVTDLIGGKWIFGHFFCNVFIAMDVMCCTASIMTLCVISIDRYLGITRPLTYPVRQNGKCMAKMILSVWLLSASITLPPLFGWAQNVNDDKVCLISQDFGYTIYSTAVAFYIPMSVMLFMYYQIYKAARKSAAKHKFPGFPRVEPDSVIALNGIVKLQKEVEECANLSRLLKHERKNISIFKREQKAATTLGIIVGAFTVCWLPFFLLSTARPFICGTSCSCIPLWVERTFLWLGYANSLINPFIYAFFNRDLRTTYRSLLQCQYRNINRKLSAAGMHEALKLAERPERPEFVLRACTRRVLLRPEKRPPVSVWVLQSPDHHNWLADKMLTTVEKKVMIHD
Sequence of human Adenosine A2a Receptor (AdoRA2a), ADORA2A (gene 135) (P29274 whole entry, looked up): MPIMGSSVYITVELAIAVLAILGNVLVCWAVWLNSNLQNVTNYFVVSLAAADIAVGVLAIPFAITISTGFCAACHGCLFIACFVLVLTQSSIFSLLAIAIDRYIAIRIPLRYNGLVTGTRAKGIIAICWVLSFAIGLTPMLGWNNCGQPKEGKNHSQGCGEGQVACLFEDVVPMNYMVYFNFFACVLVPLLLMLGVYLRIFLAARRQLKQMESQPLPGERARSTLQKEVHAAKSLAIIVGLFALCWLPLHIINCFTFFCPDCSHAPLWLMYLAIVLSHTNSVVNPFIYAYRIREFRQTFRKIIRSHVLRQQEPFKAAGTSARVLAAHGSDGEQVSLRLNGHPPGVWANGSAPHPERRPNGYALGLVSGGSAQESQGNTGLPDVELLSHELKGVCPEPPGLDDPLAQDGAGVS
Sequence of human Adrenergic, Alpha 2c Receptor (Adra2C), ADRA2C (gene 152) (P18825 whole entry, looked up): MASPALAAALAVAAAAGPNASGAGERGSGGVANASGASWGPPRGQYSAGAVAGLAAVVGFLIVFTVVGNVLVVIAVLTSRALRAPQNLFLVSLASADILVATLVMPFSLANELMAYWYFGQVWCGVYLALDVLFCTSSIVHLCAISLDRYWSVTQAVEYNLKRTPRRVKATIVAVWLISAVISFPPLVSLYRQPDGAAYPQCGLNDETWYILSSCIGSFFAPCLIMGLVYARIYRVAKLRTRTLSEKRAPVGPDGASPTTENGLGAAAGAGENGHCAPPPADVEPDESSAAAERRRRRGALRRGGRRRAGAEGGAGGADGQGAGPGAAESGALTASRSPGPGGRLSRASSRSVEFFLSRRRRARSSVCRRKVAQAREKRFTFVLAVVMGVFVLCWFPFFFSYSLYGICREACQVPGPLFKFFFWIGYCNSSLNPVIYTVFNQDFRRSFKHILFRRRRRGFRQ

The first assay concerns the target human Serotonin, 5-Hydroxytryptamine Receptor 7 (5HT7), HTR7 (gene 3363) (UniProt P34969). The experiment in a line: NVS_GPCR_h5HT7: NovaScreen (NVS) G Protein-Coupled Receptor Assay for human Serotonin, 5-Hydroxytryptamine Receptor 7 (5HT7) (AID 2283255).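 Further: hits reduce specific radioligand binding relative to DMSO.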 A digest of the protocol:
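Radioligand displacement on membranes from CHO cells expressing human 5HT7, 1 h incubation, filter-based scintillation counting. Primary screen used a single 25 uM concentration in duplicate; actives were followed up in concentration series.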
Regarding `O=C(Nc1ccccc1)Nc1ccnc(Cl)c1`, the AC50 was 14.1 µM (active). Consider `Oc1ccccc1-c1ccccc1`, for which the call was inactive. Take `CC1COC(Cn2cncn2)(c2ccc(Oc3ccc(Cl)cc3)cc2Cl)O1` (stereo not given): the call was inactive. Turning to `CN(C)C(=S)SSC(=S)N(C)C`, the AC50 was 6.92 µM (active). Still for that read-out and setting: next, `CO/C=C(/C(=O)OC)c1ccccc1Oc1cc(Oc2ccccc2C#N)ncn1`: 5.24 µM (active).

With `COC(=O)N(OC)c1ccccc1COc1ccn(-c2ccc(Cl)cc2)n1`, the AC50 is 0.944 µM (active). Same read-out and setting: as for `C#CCOS(=O)OC1CCCCC1Oc1ccc(C(C)(C)C)cc1` (stereo not given), the figure is 25 µM (active).

The next assay concerns the target human Adenosine A2a Receptor (AdoRA2a), ADORA2A (gene 135) (UniProt P29274). Description: NVS_GPCR_hAdoRA2a: NovaScreen (NVS) G Protein-Coupled Receptor Assay for human Adenosine A2a Receptor (AdoRA2a) (AID 2283256). A digest of the protocol:
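Radioligand displacement on HEK293-derived membrane protein, cell-free; filter-based scintillation counting 1.5 hours after dosing, loss of signal vs DMSO. Single-point duplicate screen at 25 uM, actives retested in concentration series.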
With `CCCN(CCC)c1c([N+](=O)[O-])cc(S(N)(=O)=O)cc1[N+](=O)[O-]`, the outcome was inactive.

With `Oc1ccccc1-c1ccccc1`, the outcome was inactive. Regarding `COc1nc(NC(C)C)nc(NC(C)C)n1`, the AC50 was 9.33 µM (active).

With `CCOC(=O)CC(SP(=S)(OC)OC)C(=O)OCC` (stereo not given), the AC50 is 5.74 µM (active). Consider `CCNc1nc(Cl)nc(NC(C)C)n1`, for which the AC50 was 4.96 µM (active) and 6.26 µM (active); the outcome was inactive.

In a further assay the target is human Adrenergic, Alpha 2A Receptor (Adra2A), ADRA2A (gene 150) (UniProt P08913). Description: NVS_GPCR_hAdra2A: NovaScreen (NVS) G Protein-Coupled Receptor Assay for human Adrenergic, Alpha 2A Receptor (Adra2A) (AID 2283257). The method, then: NVS_GPCR_hAdra2A is a biochemical, single-readout assay that uses extracted gene-proteins from HT29 in a cell-free assay. Measurements were taken 1 hour after chemical dosing in a 48-well plate.NVS_GPCR_hAdra2A is one of one assay component(s) measured or calculated from the NVS_GPCR_hAdra2A assay. It is designed to make measurements of radioligand binding, a form of binding reporter, as detected with scintillation counting signals by Filter-based radiodetection technology.Data from the assay component NVS_GPCR_hAdra2A was analyzed into 1 assay endpoint. This assay endpoint, NVS_GPCR_hAdra2A, was analyzed in the positive analysis fitting direction relative to DMSO as the negative control and baseline of activity. Using a type of binding reporter, loss-of-signal activity can be used to understand changes in the binding as they relate to the gene ADRA2A. Furthermore, this assay endpoint can be referred to as a primary readout, because the performed assay has only produced 1 assay endpoint. To generalize the intended target to other relatable targets, this assay endpoint is annotated to the gpcr intended target family, where the subfamily is rhodopsin-like receptor.
Sequence of human Adrenergic, Alpha 2A Receptor (Adra2A), ADRA2A (gene 150) (P08913 whole entry, looked up): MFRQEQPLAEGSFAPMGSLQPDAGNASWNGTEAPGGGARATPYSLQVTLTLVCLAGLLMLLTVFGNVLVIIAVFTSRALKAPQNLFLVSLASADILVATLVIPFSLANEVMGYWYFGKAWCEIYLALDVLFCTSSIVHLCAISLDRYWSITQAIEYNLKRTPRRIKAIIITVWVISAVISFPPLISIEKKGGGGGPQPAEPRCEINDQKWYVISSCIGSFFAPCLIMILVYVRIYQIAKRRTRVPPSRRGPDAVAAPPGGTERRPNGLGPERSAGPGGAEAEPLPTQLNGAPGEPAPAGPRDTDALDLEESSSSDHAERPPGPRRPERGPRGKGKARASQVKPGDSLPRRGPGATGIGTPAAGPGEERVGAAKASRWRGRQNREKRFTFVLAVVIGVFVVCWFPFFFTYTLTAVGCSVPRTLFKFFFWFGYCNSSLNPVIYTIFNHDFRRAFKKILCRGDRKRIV
Binding assays used specific radioligands (tritiated, iodinated) with non-radioactive competitive displacement ligands in agonist or antagonist protocols (as indicated) and various reference compounds and inhibitors to titrate specific binding to receptors and transporters. Most enzyme assays (CYPs, kinases, phosphatases, proteases, HDACs) used recombinant protein and specific substrates (fluorescence mostly, some colorimetric and radioactive) and inhibitors, followed by a biochemical separation of substrate and product. All assays for the biochemical HTS were initially run in duplicate at a single concentration (10 uM for CYP450 assays and 25 uM for all others). […] Each assay was run with positive and negative controls, and concurrent controls on every plate. The follow-up (secondary) screen tested active chemical-pairs in concentration series, as well as a few additional assays not tested in the primary screen, some selected negative inactives, and several cases re-run in the concentration series for confirmatory purposes.
As to `N#CC(CCc1ccc(Cl)cc1)(Cn1cncn1)c1ccccc1` (stereo not given), the compound was called inactive. With `O=C(Nc1ccccc1)Nc1ccnc(Cl)c1`, the AC50 was 11.6 µM (active). On the same count and under the same terms, next, `CCON=C(CC)C1=C(O)CC(c2c(C)cc(C)cc2C)CC1=O` (stereo not given): 4.3 µM (active). Consider `Fc1ccc(Oc2ccnc3cc(Cl)cc(Cl)c23)cc1`, for which the compound was called inactive.

In the next assay the target is human Adrenergic, Beta 1 Receptor (Adrb1), ADRB1 (gene 153) (UniProt P08588). The experiment in a line: NVS_GPCR_hAdrb1: NovaScreen (NVS) G Protein-Coupled Receptor Assay for human Adrenergic, Beta 1 Receptor (Adrb1) (AID 2283258). A digest of the protocol: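 Cell-free radioligand displacement on receptor from human neuroepithelioma cells; 2 h after dosing, filter-based scintillation counting. Primary screen in duplicate at 25 uM, actives retested in concentration series; loss of signal vs DMSO baseline.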
Sequence of human Adrenergic, Beta 1 Receptor (Adrb1), ADRB1 (gene 153) (P08588 whole entry, looked up): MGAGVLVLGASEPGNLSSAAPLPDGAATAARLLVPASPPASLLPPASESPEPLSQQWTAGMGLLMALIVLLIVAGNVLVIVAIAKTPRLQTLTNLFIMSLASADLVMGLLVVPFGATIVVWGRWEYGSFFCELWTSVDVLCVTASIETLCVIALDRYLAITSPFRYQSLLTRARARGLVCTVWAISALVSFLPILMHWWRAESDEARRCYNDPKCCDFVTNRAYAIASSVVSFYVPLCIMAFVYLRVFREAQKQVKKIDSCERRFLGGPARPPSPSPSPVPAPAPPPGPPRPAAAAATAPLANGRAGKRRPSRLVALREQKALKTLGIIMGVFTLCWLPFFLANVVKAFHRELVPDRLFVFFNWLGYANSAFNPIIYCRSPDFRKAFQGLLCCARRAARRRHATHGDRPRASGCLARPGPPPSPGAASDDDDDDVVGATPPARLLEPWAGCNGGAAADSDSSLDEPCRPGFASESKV
Turning to `COc1ccc(C(c2ccc(OC)cc2)C(Cl)(Cl)Cl)cc1`, the compound was classed as inactive. `C=CCC1=C(C)C(OC(=O)C2C(C=C(C)C)C2(C)C)CC1=O` (stereo not given): the result was inactive.

Consider `CN(C)C(=S)SSC(=S)N(C)C`, for which the compound was called inactive.

On to `CO/C=C(/C(=O)OC)c1ccccc1Oc1cc(Oc2ccccc2C#N)ncn1`, for which the call was inactive. Same read-out and setting: as for `C#CCOS(=O)OC1CCCCC1Oc1ccc(C(C)(C)C)cc1` (stereo not given), the entry is “inactive”.

For a further assay, the target named is human Adrenergic, Alpha 2c Receptor (Adra2C), ADRA2C (gene 152) (UniProt P18825). The experiment in a line: NVS_GPCR_hAdra2C: NovaScreen (NVS) G Protein-Coupled Receptor Assay for human Adrenergic, Alpha 2c Receptor (Adra2C) (AID 2283259). The method, boiled down:
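Radioligand binding on Sf9-expressed receptor membranes, 1 h after chemical dosing, filter-based scintillation read-out. Loss of binding fitted positively versus DMSO; primary duplicate screen at 25 uM, actives retested in concentration series.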
`COc1ccc(C(c2ccc(OC)cc2)C(Cl)(Cl)Cl)cc1`: the compound was called inactive. Take `O=C(Nc1ccccc1)Nc1ccnc(Cl)c1`: the AC50 is 11.2 µM (active). Turning to `C=CCC1=C(C)C(OC(=O)C2C(C=C(C)C)C2(C)C)CC1=O` (stereo not given), the compound was called inactive.

As a reminder, the AC50 is the concentration giving half of the maximal activity seen.
